# In the library only some 2.3% were active in any assay of this set; here they are far more common.
# ATXN viability – viability counter-screen for ATXN expression inhibitors. S2 cells (HEK-293 line with an ATXN2-luciferase reporter) viability, CellTiter-Fluor protease fluorescence, 24 h. Potency, µM (series often up to 56.7 µM), most hits filed as cytotoxic. 400,000 tested, 0.49% active. AID 651635; also: nearly all actives have a fitted effect of over 40% in size
# ATXN2 expr inh – ATXN2 expression inhibition | HEK-293 ATXN2-luciferase reporter, luminescence, 24 h | 360,000 tested, 0.72% active | Potency, µM (series often up to 57 µM), without a hit: top-dose activity change, negative = inhibition, most hits filed as inhibitors; also: % is scaled to controls: 0 for no effect and ±100 for the full control effect; nearly all actives have a fitted effect of over 55% in size
#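 qHTS (up to 57 uM final) was run with 24 h compound exposure of reporter cells at 37 °C. Each well was multiplexed: SteadyGlo luminescence measured ATXN2-luciferase expression after a fluorogenic Gly-Phe-AFC viability readout (25 uM final).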
# TGFb SMAD3 inh – inhibitors of TGF-b signaling; HepG2 CAGA-GFP TGF-b/SMAD3 reporter, GFP fluorescence, 18 h; TGF-beta stimulated, 500 pg/mL final; Potency, µM (highest dose often 46.1 µM), for inactives: top-dose activity, negative = inhibition, actives largely listed as inhibitors; 410,000 tested, 1.2% active; AID 588855; also: % is scaled to controls: 0 for no effect and ±100 for the full control effect; nearly all actives have a fitted effect of over 65% in size
#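 HEPG2 CAGA-GFP cells (1000/well, DMEM with 1% FBS) were pre-incubated 2 h at 37 degrees C, given compound by pin tool, then stimulated with TGF-beta at 500 pg/mL final for 18 h before per-cell GFP fluorescence imaging.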
# HepG2 tox – counter-screen for TGF-b inhibitors: cytotoxicity in HepG2 cells | HepG2 CAGA-GFP viability, ATP luminescence, 18 h | Potency, µM (highest dose often 46.1 µM), for the others: at the top dose activity change, negative = cytotoxicity, most hits filed as cytotoxic | 410,000 tested, 0.76% active | AID 588856
#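 HepG2 CAGA-GFP cells (1000/well, DMEM with 1% FBS) received compound, then TGF-beta at 500 pg/mL final, and were incubated 18 hours at 37 degrees C. Viability was read by CellTiter-Glo luminescence. Media-only wells were set as complete cell-killing and DMSO as no toxicity.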
# * = called active by the depositor; i = inactive; ? = inconclusive; . = not tested or not shown; ! = a repeat was not active; [ ] = dose if it differs, or a comment. Calls follow the shape of the dose curve; as a rule, active = well fitted curve in the direction sought with a large enough effect; inconclusive = small, poorly fitted or top-dose-only effect, or another doubt; inactive = no such curve, though single readings can be large; an effect the other way counts as inactive or inconclusive. Potency is read from the fitted curve at half-maximal effect.
SMILES,ATXN viability,ATXN2 expr inh,TGFb SMAD3 inh,HepG2 tox
COc1ccc(C2=Nn3c(nnc3-c3ccccc3F)SC2)cc1OC1CCCC1,?,-58.0%,12.6µM*,-67.4%
COc1ccc2nc(/C=N/NC(=O)[C@H](CCSC)NC(=O)OC(C)(C)C)ccc2c1,?,-16.3%,-2.5%,15.0%
COc1ccc(CN(C)C(=O)c2cccc(NC(=O)CC3SC(N4CCCCC4)=NC3=O)c2)c(OC)c1 (centres undefined),?,20µM*,-27.8%,-12.9%
O=C(CCCc1ccccc1)Nc1ccnn1C1CCN(Cc2ccccn2)CC1,i,-7.6%,9.6%,15.0%
CNc1ccccc1C(=O)OC(C)C(=O)Nc1ccc(Cl)cn1 (centres undefined),i,8.91µM*,-34.8%,-12.9%
COc1ccc2sc3cccc(NCCN(C)C)c3c(=O)c2c1,i,-7.8%,?,2.8%
Cc1ccc(S(=O)(=O)Nc2cc(Cl)c(O)c3ncccc23)cc1,i,11.2µM*,6.31µM*,2.82µM*
COCCNc1nc(Oc2ccc(NC(C)=O)cc2)c2sc(-c3ccccc3)cc2n1,?,?,?,-57.9%
O=C(NCc1cccnc1)[C@@H]1CC=C[C@@H]2CCN(Cc3ccc(Cl)c(Cl)c3)C(=O)[C@@H]21,i,-13.3%,11.2µM*,-4.9%
CCOC(=O)c1ccc(N2C(=O)c3n[nH]c(-c4ccco4)c3C2c2ccc(OC)cc2OC)cc1 (centres undefined),?,?,15.8µM*,-46.4%
O=[S+]([O-])([O-])c1ccc2c(c1)cc([S+](=O)([O-])[O-])c1nn(-c3ccc(/C=C/c4ccc(-n5nc6c([S+](=O)([O-])[O-])cc7cc([S+](=O)([O-])[O-])ccc7c6n5)cc4[S+](=O)([O-])[O-])c([S+](=O)([O-])[O-])c3)nc12,.,.,-14.6%,-15.6%
NC1CCc2ccc([N+](=O)[O-])cc21 (centres undefined),.,.,-3.1%,-7.2%
CC1=Nc2ccccc2/C1=C/c1ccc(N(C)C)cc1,.,.,?,-22.7%
CC(=NNC(=S)N1CC2CCC(CC2)C1)c1ccccn1,?,.,?,12.6µM*
CC(=O)NC(CS)C(=O)O (centres undefined),.,5.9%,.,.
Cc1cc(C)nc(SC2=CS(=O)(=O)c3ccccc32)n1,?,?,2.9%,-37.0%
COc1cc2c(cc1OC)C(c1cc(-c3cc(Cl)ccc3Cl)oc1C)=NCC2,.,.,0.7%,-26.7%
O=C1Nc2ccccc2C1(c1ccc(O)cc1)c1ccc(O)cc1,i,17.7%,.,.
CCn1c(/C=C/N(C(C)=O)c2ccccc2)[n+](CCCS(=O)(=O)[O-])c2cc(Cl)c(Cl)cc21,i,0.5%,13.6%,-1.1%
O=C1C2C3C=CC(C3)C2C(=O)N1/N=C/c1cn(Cc2ccccc2)c2ccccc12 (centres undefined),i,-23.2%,4.47µM*,-6.5%
COCC(=O)Nc1cc(C(=O)N2CCN(c3ccc(Cl)cn3)CC2)c2c(c1)nc(C1CCC1)n2C,i,.,.,.
COc1ccc(-n2c(=O)c3c4c(sc3n(Cc3ccc(C)cc3C)c2=O)CCC4)c(OC)c1,i,5.1%,1.4%,5.62µM*
Cc1ccc2nc(-c3ccccn3)c(Nc3ccc(F)cc3)n2c1,?,?,0.0%,-13.7%
Cc1cnc(SCC2CCCO2)nc1C1CCCN(C(=O)c2ccc(S(N)(=O)=O)cc2)C1 (centres undefined),i,.,.,.
CCOc1ccc(NS(=O)(=O)c2ccc3[nH]c4c(c3c2)CCCC4)cc1,?,?,11.2µM*,11.2µM*
SMILES,ATXN viability,ATXN2 expr inh,TGFb SMAD3 inh,HepG2 tox
N/C(=N\N=C/c1ccc(Br)cc1)N/N=C\c1ccc(Br)cc1,i,-2.5%,?,11.2µM*
COc1cccc(/C=C/c2ccc3ccccc3[n+]2C)c1OC,.,.,0.2%,-9.5%
CCCCCc1c(-c2ccccc2)ncn1CCc1ccccc1OC,?,0.0%,.,.
CN(C1=C(N2CCCCC2)C(=O)c2ccccc2C1=O)c1ccccc1,?,-8.1%,17.8µM*,-26.1%
Cc1ccc(CCNC(=O)c2sc3ncccc3c2-n2c(C)ccc2C)cc1,?,?,11.2µM*,-33.6%
CC(C)n1ncc2c(C(=O)NCCOc3ccccc3F)cc(C3CC3)nc21,i,-8.5%,?,-26.2%
OC(c1ccc(Cl)c(F)c1)c1ncc(-c2ccccc2F)[nH]1 (centres undefined),i,2.3%,4.0%,-29.3%
Cc1cc2nc(-c3ccc(SCc4ccc(C(=O)O)cc4)nc3)[nH]c2cc1C,i,48.1%[11.3 µM],-5.6%,3.6%
CCn1c(-c2cccc(OC)c2)nc2cc(NC(C)=O)cc(C(=O)N3CCC[C@H]3C(=O)OC)c21,i,.,.,.
O=C(Nc1cc(Cl)cc(Cl)c1)c1ccc(Cn2c(=O)[nH]c3ccsc3c2=O)cc1,18.9µM*,-24.1%,?,-37.3%
COc1ccc(Br)cc1C(C[N+](=O)[O-])c1c(N)n(C)c(=O)n(C)c1=O (centres undefined),.,.,10µM*,15.8µM*
Cc1cc(OCC(=O)Nc2ccc(Br)cc2)cc2c1C(=O)CC(C)(C)O2,i,12.6µM*,?,-7.0%
Nc1c(Cl)cc(C=O)cc1Cl,.,.,5.9%,0.4%
N=C1SC(=Cc2ccc(-c3ccc4c(c3)C(=O)NC4=O)o2)C(=O)N1c1ccc(Br)cc1,.,-12.4%,.,.
COc1ccccc1CCc1nc2ccccc2n1C1CCN(C(=O)c2cc(C)nn2C)CC1,i,.,.,.
Nc1ccc(C(=O)N/N=C/c2cn(Cc3cccc(F)c3)c3ccccc23)cc1,i,-31.1%,1.26µM*,-1.0%
COc1ccc(N(C(=O)c2ccco2)C(C(=O)NC2CCCCC2)c2cccs2)cc1OC (centres undefined),?,0.9%,-2.5%,1.0%
COc1ccc(NCc2nnc(SCC(=O)c3ccc(OC)cc3)o2)cc1,i,3.0%,21.0%,-34.5%
C=C(C)COc1ccc(-c2[nH]ncc2Oc2ccccc2OCC)c(O)c1,i,?,?,-89.3%
C=CCNc1nc(NCCOC)c2sc(-c3ccccc3)cc2n1,?,?,?,-43.1%
NC(Cc1ccc(Cl)cc1)c1csc(Nc2ccc(C(F)(F)F)cn2)n1 (centres undefined),31.6µM*,-22.5%,?,-97.5%
C=C1NN(C(C)C(=O)O)C(=O)N1c1ccc(OCc2ccccc2)cc1 (centres undefined),.,.,-5.4%,-2.5%
c1cc2c3c(c1)CCCN3CCC2,.,.,-8.4%,1.4%
NC(=S)N/N=C/c1ccc(-c2cc(Cl)ccc2Cl)o1,i,5.8%,10µM*,-39.8%
O=C(C[N+]1(CCO)CCOCC1)c1ccc(F)c2ccccc12,.,.,14.3%,4.2%
Cc1cnc(C)c(-c2ccc(F)c3c2OC(CNC(=O)Cc2c(F)cccc2F)C3)n1 (centres undefined),i,.,.,.
C=CC[C@H](CC(=O)N(CCO)Cc1ccccc1)C(=O)N[C@H](COC(=O)[C@@H](CC=C)CC(=O)OC(C)(C)C)Cc1c[nH]c2ccccc12,12.6µM*,22.4µM*,?,-20.2%
